Test results published in PubChem BioAssay (Tox21).
Active and inactive are the calls of the source. Calls follow the shape of the dose curve; as a rule, active = well fitted curve in the direction sought with a large enough effect in the repeat runs; inconclusive = weak or mixed curves; inactive = flat fitted curve, though single readings scatter.

Experiment: qHTS assay to test for compound auto fluorescence at 535 nm (green) in HEK293 cells (AID 720680)
Conditions: green autofluorescence 485/535 nm; series mostly up to 91.3 µM
From the text: U.S. Tox21 Program National Center for Advancing Translational Sciences [NCATS] NIH Chemical Genomics Center [NCGC] U.S. Environmental Protection Agency [EPA] National Institutes of Environmental Health Sciences [NIEHS] National Toxicology Program [NTP] U.S. Food and Drug Administration [FDA] Tox21 Assay Overview: Compound auto fluorescence often interferes with screening of the compound library against various biological targets and signaling pathways. Some of these compounds may have fluorophoric properties. Such properties may interfere with the assay outputs resulting in false positives and/or negatives. To decrease such complications and ensure the compound activities are relevant in terms of biological response, the Tox21 10K compound library was screened for auto fluorescence. From the fluorophores used as reporter signals in our screening assays, the auto fluorescence equivalencies of compounds against three fluorophores have been evaluated: Triamterene, Fluorescein and Rose Bengal sodium for blue, green and red fluorescence, respectively. The fluorescence intensities were measured using Excitation/Emission wavelengths at 405/460nm, 485/535nm and 540/590nm for blue, green and red labels, respectively. This assay includes the green fluorescence data.
Tox21 Assay Protocol Summary: 2,000 HEK293 cells in 5 uL of culture medium containing 10% dialyzed FBS per well were dispensed into black wall/clear bottom 1536-well plates using a Multidrop Combi Dispenser (Thermo Scientific). The assay plates were incubated for 4-5 hr at 37C to allow cell attachment to the well bottom, followed by the transfer of 23 nL compound or DMSO vehicle by a pintool work station (Kalypsys, San Diego, CA). After the assay plates were incubated overnight at 37C and 5% CO2, fluorescence intensities in the assay plates were measured by an Envision (PerkinElmer, Shelton, CT) plate reader using three labels for measuring blue, green and red fluorescence at […] 460, 535 and 590nm respectively.

| SMILES | outcome |
| --- | --- |
| C[C@]12CC[C@H]3[C@@H](CC[C@@]45O[C@@H]4C(O)=C(C#N)C[C@]35C)[C@@H]1CC[C@@H]2O | inactive |
| ClCc1cccnc1 | inactive |
| O=C(NC(=O)c1c(F)cccc1F)Nc1cc(Cl)c(OC(F)(F)C(F)C(F)(F)F)cc1Cl (stereo not given) | inactive |
| Cc1ccc(N)cc1N | inactive |
| O=[N+]([O-])c1ccc([As](=O)(O)O)cc1 | inactive |
| O=C(O)c1ccccn1 | inactive |
| O=c1[nH]c2ccccc2c(=O)o1 | inactive |
| CCNc1nc(NC(C)(C)C)nc(SC)n1 | inactive |
| CC(C)=C[C@@H]1[C@@H](C(=O)OCc2coc(Cc3ccccc3)c2)C1(C)C | inactive |
| COCCl | inactive |
| OC(O)C(Cl)(Cl)Cl | inactive |
| C1CC2OC2CC1C1CO1 (stereo not given) | inactive |
| O=[N+]([O-])c1ccc(Oc2ccc(Cl)cc2Cl)cc1 | inactive |
| CC(C)OC(=O)Nc1ccccc1 | inactive |
| CC(C)C1(C)N=C(c2nc3ccccc3cc2C(=O)O)NC1=O (stereo not given) | inactive |
| c1ccc2c(c1)Oc1ccccc1O2 | inactive |
| CC(C)(C)OOC(=O)c1ccccc1 | inactive |
| Nc1ccccc1C(=O)O | inactive |
| Cn1cc(-c2ccccc2)c(=O)c(-c2cccc(C(F)(F)F)c2)c1 | inactive |
| COC(=O)NC(=S)Nc1ccccc1NC(=S)NC(=O)OC | inactive |

| SMILES | outcome |
| --- | --- |
| CCOP(OCC)OCC | inactive |
| C#CC(C)(C)NC(=O)c1cc(Cl)cc(Cl)c1 | inactive |
| Cc1cccc([N+](=O)[O-])c1 | inactive |
| Nc1ccc(Oc2ccc(N)cc2)cc1 | inactive |
| CN(C)[C@@H]1C(=O)C(C(N)=O)=C(O)[C@@]2(O)C(=O)C3=C(O)c4c(O)cccc4[C@@](C)(O)[C@H]3C[C@@H]12 | inactive |
| [N-]=[N+]=[N-] | inactive |
| Cc1[nH]c(=O)n(C(C)(C)C)c(=O)c1Cl | inactive |
| Clc1ccccc1Cl | inactive |
| CC(C)NC(=O)N1CC(=O)N(c2cc(Cl)cc(Cl)c2)C1=O | inactive |
| CCC[N+](=O)[O-] | inactive |
| O=S(=O)(c1ccc(O)cc1)c1ccc(O)cc1 | inactive |
| CCC[CH2][Sn]([Cl])([Cl])[Cl] | inactive |
| CC(=O)C=C(C)C | inactive |
| Clc1ccc(Cl)cc1 | inactive |
| CCCCN(CC)C(=O)SCCC | inactive |
| CC(C)C#N | inactive |
| CCN(CC)CCO | inactive |
| COC(=O)c1ccccc1C(=O)OC | inactive |
| CCOP(=S)(OCC)Oc1cnc2ccccc2n1 | inactive |
| BrCCBr | inactive |
